Results on one compound are retold here after the supplement of paper PMC11001985.

A number with no mark means an inactive call.

Chain of ACLY (lysine site: K991) (P53396 whole entry): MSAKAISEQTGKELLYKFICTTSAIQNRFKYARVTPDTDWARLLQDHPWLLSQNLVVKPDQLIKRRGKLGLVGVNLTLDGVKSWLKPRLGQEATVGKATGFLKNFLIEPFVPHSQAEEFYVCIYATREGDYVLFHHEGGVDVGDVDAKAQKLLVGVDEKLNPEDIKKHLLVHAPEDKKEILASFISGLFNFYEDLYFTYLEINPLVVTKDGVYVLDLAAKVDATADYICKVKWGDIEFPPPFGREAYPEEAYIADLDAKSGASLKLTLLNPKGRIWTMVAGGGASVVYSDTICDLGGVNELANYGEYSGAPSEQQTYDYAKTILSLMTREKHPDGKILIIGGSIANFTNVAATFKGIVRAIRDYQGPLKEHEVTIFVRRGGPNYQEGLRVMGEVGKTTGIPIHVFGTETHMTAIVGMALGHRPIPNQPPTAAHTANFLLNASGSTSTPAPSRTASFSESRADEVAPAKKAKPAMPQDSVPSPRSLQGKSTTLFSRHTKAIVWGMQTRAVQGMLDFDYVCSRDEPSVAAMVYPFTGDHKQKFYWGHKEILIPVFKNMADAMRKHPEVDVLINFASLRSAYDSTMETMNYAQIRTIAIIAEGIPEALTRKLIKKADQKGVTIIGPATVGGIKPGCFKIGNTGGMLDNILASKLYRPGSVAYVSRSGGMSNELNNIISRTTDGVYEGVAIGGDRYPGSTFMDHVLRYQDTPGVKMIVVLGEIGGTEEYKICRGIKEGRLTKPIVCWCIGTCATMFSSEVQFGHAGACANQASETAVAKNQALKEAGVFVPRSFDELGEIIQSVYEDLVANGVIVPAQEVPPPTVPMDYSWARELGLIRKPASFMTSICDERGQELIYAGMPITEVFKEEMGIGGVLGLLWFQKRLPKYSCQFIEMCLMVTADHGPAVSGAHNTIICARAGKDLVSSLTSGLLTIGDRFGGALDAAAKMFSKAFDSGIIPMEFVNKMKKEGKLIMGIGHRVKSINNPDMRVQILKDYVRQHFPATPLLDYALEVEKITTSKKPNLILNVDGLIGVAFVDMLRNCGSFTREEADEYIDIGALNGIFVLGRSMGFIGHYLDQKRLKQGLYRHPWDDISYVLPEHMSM

The experiment deals with ACLY (lysine site: K991) (UniProt P53396). The experiment in a line: lysine labeling ratio R10:1 (500 µM / 50 µM probe), SILAC-ABPP in living cells; higher = lower intrinsic lysine reactivity toward the probe, active = 2 or less. As to conditions: HeLa; probe concentrations 500 vs 50 µM. Here is the method:
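Living HeLa cells (SILAC light/heavy) in PBS at room temperature were labeled with 50 µM versus 500 µM of the lysine-reactive, reductant-cleavable probe OPA-S-S-alkyne (SILAC labeling time not stated). Probe-modified peptides were CuAAC-biotinylated, captured on neutravidin and eluted with DTT/IAA, then quantified by LC-MS/MS. R = median peptide ratio per lysine (500/50 µM), combined over 3 forward and 3 reverse SILAC replicates. Ratios are capped at 20; R < 2 = hyper-reactive.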
With `C#CCNC(=O)CCSSCCC(=O)NCCc1ccc(C=O)c(C=O)c1`, the “lysine labeling ratio R10:1” value is 2.27.
